From PMC5540273 (PLoS ONE, 2017)

What was measured:
Settings in all cases: concentration: 1 μM,replicates: in singlicate; n = 1
NIM1 = tested on: T1, NIM1
T1 construct: gene MGC42105

NLK = tested on: NLK
OSR1 = tested on: T2, OSR1
T2 construct: gene OXSR1

PAK1 = tested on: PAK1
PAK2 = tested on: PAK2
PAK3 = tested on: PAK3
PAK4 = tested on: PAK4
PAK6 = tested on: PAK6
PAK7 = tested on: PAK7
PCTK1 = tested on: T3, PCTK1
T3 construct: gene CDK16

PCTK2 = tested on: T4, PCTK2
T4 construct: gene CDK17

PCTK3 = tested on: T5, PCTK3
T5 construct: gene CDK18

PDGFRA = tested on: PDGFRA
PDGFRB = tested on: PDGFRB
PDPK1 = tested on: PDPK1
PFTAIRE2 = tested on: PFTAIRE2
PFTK1 = tested on: T6, PFTK1
T6 construct: gene CDK14

PHKG1 = tested on: PHKG1
PHKG2 = tested on: PHKG2
PIK3C2B = tested on: PIK3C2B
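Note: KINOMEscan kinase panel screen.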

| Structure (SMILES) | %Inh (NIM1) [%] | %Inh (NLK) [%] | %Inh (OSR1) [%] | %Inh (PAK1) [%] | %Inh (PAK2) [%] | %Inh (PAK3) [%] | %Inh (PAK4) [%] | %Inh (PAK6) [%] | %Inh (PAK7) [%] | %Inh (PCTK1) [%] | %Inh (PCTK2) [%] | %Inh (PCTK3) [%] | %Inh (PDGFRA) [%] | %Inh (PDGFRB) [%] | %Inh (PDPK1) [%] | %Inh (PFTAIRE2) [%] | %Inh (PFTK1) [%] | %Inh (PHKG1) [%] | %Inh (PHKG2) [%] | %Inh (PIK3C2B) [%] |
| --- | --- | --- | --- | --- | --- | --- | --- | --- | --- | --- | --- | --- | --- | --- | --- | --- | --- | --- | --- | --- |
| CC(C(=O)NC1CCN(c2ccnc(Nc3ccc(F)cc3)n2)C1)c1ccc(Cl)cc1 (stereo not shown) [GSK1379713] | 17 | 0 | 5 | 5 | 2 | 0 | 0 | 0 | 0 | 3 | 0 | 12 | 3 | 7 | 0 | 24 | 2 | 0 | 0 | 0 |
| C[C@@H](Oc1cc(-n2cnc3cc(-c4cnn(C)c4)ccc32)sc1C(N)=O)c1ccccc1Cl [GSK580432] | 64 | 0 | 12 | 0 | 13 | 63 | 0 | 2 | 0 | 0 | 0 | 19 | 84 | 99.8 | 75 | 7 | 7 | 0 | 47 | 0 |
| Cn1ccc2ncnc(Oc3ccc(NC(=O)Nc4cncc(C(F)(F)F)c4)c(Cl)c3)c21 | 0 | 9 | 0 | 25 | 0 | 0 | 1 | 0 | 0 | 0 | 0 | 0 | 98.2 | 100 | 26 | 0 | 0 | 0 | 9 | 0 |
| CCn1c(-c2nonc2N)nc2cncc(Br)c21 [SB-738004] | 37 | 22 | 0 | 0 | 16 | 1 | 7 | 15 | 32 | 0 | 14 | 6 | 50 | 18 | 6 | 10 | 25 | 0 | 0 | 0 |
| Cl.Nc1n[nH]c2cc(-c3ccccn3)ccc12 [GSK2189892] | 0 | 0 | 11 | 9 | 2 | 0 | 0 | 2 | 16 | 0 | 13 | 0 | 0 | 16 | 0 | 5 | 6 | 0 | 0 | 0 |
| COc1cccc(OC)c1C(=O)Nc1cccc(-c2nn3ccccc3c2-c2ccnc(Nc3cccc(F)c3)n2)c1 [GSK361065] | 0 | 90 | 0 | 6 | 10 | 0 | 10 | 24 | 0 | 0 | 0 | 3 | 0 | 90.2 | 4 | 2 | 3 | 1 | 2 | 0 |
| COC(=O)c1cccc(NC(=O)NC2CCN(c3ccnc(NCc4ccc(F)cc4)n3)CC2)c1 [GSK1379860] | 15 | 0 | 19 | 0 | 0 | 0 | 0 | 0 | 0 | 8 | 0 | 33 | 14 | 7 | 5 | 0 | 7 | 0 | 0 | 0 |
| O=C(NCC1CC1)c1ccc(-c2cc(C(=O)NC3CC3)ccc2F)cc1 [GW810445] | 35 | 10 | 0 | 0 | 26 | 12 | 0 | 0 | 4 | 0 | 0 | 0 | 0 | 0 | 0 | 0 | 0 | 0 | 0 | 0 |
